Records with an inconclusive call do not appear. The source made the active and inactive calls. The calls were made as follows, unless noted: active = hit-call score of the fitted dose curve at least 0.9, where 1 is the maximum; inactive = score below 0.9.
What was measured:
[1] = read-out: Monocyte Chemoattractant Protein-1 (MCP1), CCL2 (gene 6347); test: BSK_LPS_MCP1: BioMAP Diversity Plus: LPS Assay for Monocyte Chemoattractant Protein-1 (MCP1) Biomarker Activity (AID 2283081); conditions: primary human HUVEC with PBMC; actives raise or lower the signal;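 as to AC50: secreted MCP-1 protein quantified by ELISA in culture supernatant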
Summary of the method: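 Human umbilical vein endothelial cells co-cultured with PBMC, LPS-stimulated; secreted MCP-1 measured by ELISA 24 h after compound addition. Bidirectional curve fitting against DMSO baseline; SRB total-protein staining in parallel cultures for cytotoxicity.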

[2] = read-out: Macrophage colony-stimulating factor (MCSF), CSF1 (gene 1435); test: BSK_LPS_MCSF: BioMAP Diversity Plus: LPS Assay for Macrophage colony-stimulating factor (MCSF) Biomarker Activity (AID 2283083); conditions: primary human HUVEC with PBMC; actives raise or lower the signal
Summary of the method: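 HUVEC–PBMC co-culture, M-CSF measured by ELISA 24 h after chemical dosing. Fitted in both directions relative to DMSO as negative control; overt cytotoxicity assessed by SRB total-protein staining in parallel cultures.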

[3] = read-out: Tissue Factor, F3 (gene 2152); test: BSK_LPS_TissueFactor: BioMAP Diversity Plus: LPS Assay for Tissue Factor Biomarker Activity (AID 2283084); conditions: primary human HUVEC with PBMC; actives raise or lower the signal
Summary of the method: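 Human umbilical vein endothelial cells co-cultured with PBMC were dosed with compound. Cell-surface CD142 was measured by ELISA 24 h later. Activity was fitted bidirectionally against DMSO, with SRB total-protein staining in parallel cultures for cytotoxicity.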

[4] = read-out: Tumor necrosis factor (Homo sapiens) (UniProt P01375); test: BSK_LPS_TNFa: BioMAP Diversity Plus: LPS Assay for Tumour Necrosis Factor alpha (TNFa) Biomarker Activity (AID 2283085); conditions: primary human HUVEC with PBMC; actives raise or lower the signal;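 as to AC50: TNFa protein level quantified by ELISA in the co-culture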
Summary of the method: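 ELISA-based TNFa endpoint in a human endothelial–PBMC co-culture sampled 24 h post-exposure. Curves were fitted in both directions using DMSO as baseline of activity.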

[5] = read-out: Vascular cell adhesion molecule 1 (VCAM1), VCAM1 (gene 7412); test: BSK_LPS_VCAM1: BioMAP Diversity Plus: LPS Assay for Vascular cell adhesion molecule 1 (VCAM1) Biomarker Activity (AID 2283086); conditions: primary human HUVEC with PBMC; actives raise or lower the signal
Summary of the method: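 Measured by ELISA: VCAM-1 in LPS-activated HUVEC/PBMC co-cultures 24 h after treatment. Values reflect bidirectional fitting with DMSO as baseline.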

CD38, CD38 (gene 952) = test: BSK_SAg_CD38: BioMAP Diversity Plus: SAg Assay for CD38 Biomarker Activity (AID 2283087); conditions: primary human HUVEC with PBMC; actives raise or lower the signal
Summary of the method: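 Measures CD38 on a human endothelial/PBMC co-culture driven by SEB and TSST-1, 24 h after compound exposure, using ELISA with fluorescence detection; DMSO defines baseline for bidirectional curve fitting.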

CD40, CD40 (gene 958) = test: BSK_SAg_CD40: BioMAP Diversity Plus: SAg Assay for CD40 Biomarker Activity (AID 2283088); conditions: primary human HUVEC with PBMC; actives raise or lower the signal
Summary of the method: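 HUVEC plus PBMC co-culture, superantigen-activated, with CD40 read by ELISA 24 h after dosing. Curves fitted in both directions against DMSO. Overt cytotoxicity checked by parallel SRB total-protein staining.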

CD69, CD69 (gene 969) = test: BSK_SAg_CD69: BioMAP Diversity Plus: SAg Assay for CD69 Biomarker Activity (AID 2283089); conditions: primary human HUVEC with PBMC; actives raise or lower the signal;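 as to AC50: cell surface CD69 protein quantified by ELISA with fluorescence detection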
Summary of the method: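 ELISA, fluorescence read-out: CD69 on human umbilical vein endothelial cell + PBMC co-culture, 24 h post-dosing. Gain or loss of signal fitted bidirectionally against DMSO baseline.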

[6] = read-out: Monocyte Chemoattractant Protein-1 (MCP1), CCL2 (gene 6347); test: BSK_SAg_MCP1: BioMAP Diversity Plus: SAg Assay for Monocyte Chemoattractant Protein-1 (MCP1) Biomarker Activity (AID 2283090); conditions: primary human HUVEC with PBMC; actives raise or lower the signal
Summary of the method: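 Values derive from bidirectional fitting of ELISA-measured MCP1 against DMSO controls. Readings were taken 24 h after dosing human vascular endothelial cells co-cultured with peripheral blood mononuclear cells under superantigen stimulation.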

[7] = read-out: E-selectin (Homo sapiens) (UniProt P16581); test: BSK_SAg_Eselectin: BioMAP Diversity Plus: SAg Assay for Eselectin Biomarker Activity (AID 2283091); conditions: primary human HUVEC with PBMC; actives raise or lower the signal
Summary of the method: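 Human umbilical vein endothelial cells co-cultured with peripheral blood mononuclear cells, SAg system. E-selectin is measured by ELISA 24 h after dosing and fitted bidirectionally against DMSO. Cytotoxicity is checked by SRB staining of parallel cultures.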

[8] = read-out: Monokine induced gamma interferon (MIG), CXCL9 (gene 4283); test: BSK_SAg_MIG: BioMAP Diversity Plus: SAg Assay for Monokine induced gamma interferon (MIG) Biomarker Activity (AID 2283092); conditions: primary human HUVEC with PBMC; actives raise or lower the signal
Summary of the method: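 ELISA readout of MIG/CXCL9; primary human umbilical vein endothelial cells co-cultured with peripheral blood mononuclear cells; 24 h post-dose; gain/loss fit vs DMSO baseline.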

[9] = BSK_SAg_PBMCCytotoxicity: PBMC Cytotoxicity Assessment in the BioMAP Diversity Plus: SAg Assay (AID 2283093); conditions: primary human HUVEC with PBMC;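 also: fitted both ways against DMSO so a hit may be loss or gain of signal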;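 as to AC50: PBMC superantigen activated with SEB plus TSST-1 one hour after compound addition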
Summary of the method: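 PBMC viability by Alamar Blue reduction, fluorescence read at 546/580 nm after 6 h dye exposure. Cells were dosed 1 h before SEB plus TSST-1 activation (20 ng/mL final each), then held 90 h; endothelial/PBMC human co-culture.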

[10] = read-out: Interleukin-8 (IL8), CXCL8 (gene 3576); test: BSK_SAg_IL8: BioMAP Diversity Plus: SAg Assay for Interleukin-8 (IL8) Biomarker Activity (AID 2283094); conditions: primary human HUVEC with PBMC; actives raise or lower the signal
Summary of the method: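 Primary human endothelial cells with PBMC, exposed 24 h; IL-8 determined by ELISA, analysed bidirectionally relative to DMSO.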

[11] = BSK_SAg_SRB: Viability Assessment in the BioMAP Diversity Plus: SAg Assay (AID 2283096); conditions: primary human HUVEC with PBMC;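 also: cells read one day after compound addition; hits may be either gain or loss of signal compared with DMSO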
Summary of the method: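 Compounds were added to a human vascular co-culture of umbilical vein endothelium and PBMC. After 24 h, parallel cultures were fixed with 10% TCA, stained with 0.1% sulforhodamine B and read at 560 nm. Gain or loss of signal was fitted relative to DMSO.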

[12] = biological target: human CYP1A2, CYP1A2 (gene 1544) (UniProt P05177); test: NVS_ADME_hCYP1A2: NovaScreen (NVS) CYP450-related Enzyme Activity (ADME) Assay for human CYP1A2 (AID 2283102; active = hit-call score of the fitted dose curve at least 0.9, where 1 is the maximum;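 also: potency for inhibition since loss of fluorescence marks reduced CYP1A2 activity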)
Summary of the method: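 Recombinant human CYP1A2 from insect cells, cell-free, fluorogenic substrate; read 0.5 h after dosing with loss of fluorescence signal indicating inhibition. Primary screen in duplicate at 10 uM, acetonitrile as negative control.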

[13] = biological target: human CYP2B6, CYP2B6 (gene 1555) (UniProt P20813); test: NVS_ADME_hCYP2B6: NovaScreen (NVS) CYP450-related Enzyme Activity (ADME) Assay for human CYP2B6 (AID 2283101; active = hit-call score of the fitted dose curve at least 0.9, where 1 is the maximum)
Summary of the method: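 Fluorescence-based enzyme activity of recombinant human CYP2B6, measured 1 h post-dose against acetonitrile vehicle baseline. Screened at a single concentration of 10 uM in duplicate before concentration-response follow-up.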

[14] = biological target: human CYP2A6, CYP2A6 (gene 1548) (UniProt P11509); test: NVS_ADME_hCYP2A6: NovaScreen (NVS) CYP450-related Enzyme Activity (ADME) Assay for human CYP2A6 (AID 2283099; active = hit-call score of the fitted dose curve at least 0.9, where 1 is the maximum)
Summary of the method: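 Recombinant human CYP2A6 expressed in insect cells, cell-free; fluorogenic substrate turnover read by fluorescence intensity 0.5 h after dosing. Primary screen 10 uM in duplicate, then concentration-response up to 20 uM; acetonitrile as negative control.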

Measured: AC50

E-selectin (Homo sapiens), sequence (P16581 whole entry, looked up): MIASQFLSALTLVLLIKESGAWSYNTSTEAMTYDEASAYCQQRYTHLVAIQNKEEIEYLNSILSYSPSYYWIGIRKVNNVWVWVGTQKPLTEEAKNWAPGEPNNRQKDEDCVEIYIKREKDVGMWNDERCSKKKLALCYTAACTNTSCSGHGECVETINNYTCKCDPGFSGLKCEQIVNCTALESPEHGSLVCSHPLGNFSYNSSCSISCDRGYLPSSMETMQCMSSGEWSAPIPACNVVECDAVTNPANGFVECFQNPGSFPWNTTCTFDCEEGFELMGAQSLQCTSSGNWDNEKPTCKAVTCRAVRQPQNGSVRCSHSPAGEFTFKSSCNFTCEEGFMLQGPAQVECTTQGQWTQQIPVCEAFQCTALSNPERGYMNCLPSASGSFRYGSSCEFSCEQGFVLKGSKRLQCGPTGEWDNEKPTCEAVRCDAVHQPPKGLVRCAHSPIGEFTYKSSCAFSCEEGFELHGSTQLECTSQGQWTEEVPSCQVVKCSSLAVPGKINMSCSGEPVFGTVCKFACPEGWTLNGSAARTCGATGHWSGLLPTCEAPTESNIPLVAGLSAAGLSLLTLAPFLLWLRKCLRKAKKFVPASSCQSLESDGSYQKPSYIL
Tumor necrosis factor (Homo sapiens), sequence (P01375 whole entry, looked up): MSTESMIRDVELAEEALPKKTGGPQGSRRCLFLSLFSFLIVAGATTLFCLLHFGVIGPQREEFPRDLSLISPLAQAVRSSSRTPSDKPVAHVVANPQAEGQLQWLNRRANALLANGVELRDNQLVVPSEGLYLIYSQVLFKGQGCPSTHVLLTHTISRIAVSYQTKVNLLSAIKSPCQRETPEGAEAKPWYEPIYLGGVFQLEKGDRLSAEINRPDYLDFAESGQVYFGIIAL
human CYP1A2, CYP1A2 (gene 1544), sequence (P05177 whole entry, looked up): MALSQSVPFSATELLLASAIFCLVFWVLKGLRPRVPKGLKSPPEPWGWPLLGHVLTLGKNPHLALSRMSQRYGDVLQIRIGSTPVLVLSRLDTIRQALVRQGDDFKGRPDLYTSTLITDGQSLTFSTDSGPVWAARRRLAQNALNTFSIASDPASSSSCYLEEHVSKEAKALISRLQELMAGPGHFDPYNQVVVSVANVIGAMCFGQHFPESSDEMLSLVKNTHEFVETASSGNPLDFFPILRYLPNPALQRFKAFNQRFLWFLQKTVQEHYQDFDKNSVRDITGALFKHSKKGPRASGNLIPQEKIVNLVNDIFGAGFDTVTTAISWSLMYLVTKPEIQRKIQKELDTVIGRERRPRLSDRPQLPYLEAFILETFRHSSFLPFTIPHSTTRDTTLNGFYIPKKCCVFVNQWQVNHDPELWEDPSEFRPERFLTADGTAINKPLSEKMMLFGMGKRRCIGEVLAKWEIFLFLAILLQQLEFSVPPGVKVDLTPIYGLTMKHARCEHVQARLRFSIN
human CYP2A6, CYP2A6 (gene 1548), sequence (P11509 whole entry, looked up): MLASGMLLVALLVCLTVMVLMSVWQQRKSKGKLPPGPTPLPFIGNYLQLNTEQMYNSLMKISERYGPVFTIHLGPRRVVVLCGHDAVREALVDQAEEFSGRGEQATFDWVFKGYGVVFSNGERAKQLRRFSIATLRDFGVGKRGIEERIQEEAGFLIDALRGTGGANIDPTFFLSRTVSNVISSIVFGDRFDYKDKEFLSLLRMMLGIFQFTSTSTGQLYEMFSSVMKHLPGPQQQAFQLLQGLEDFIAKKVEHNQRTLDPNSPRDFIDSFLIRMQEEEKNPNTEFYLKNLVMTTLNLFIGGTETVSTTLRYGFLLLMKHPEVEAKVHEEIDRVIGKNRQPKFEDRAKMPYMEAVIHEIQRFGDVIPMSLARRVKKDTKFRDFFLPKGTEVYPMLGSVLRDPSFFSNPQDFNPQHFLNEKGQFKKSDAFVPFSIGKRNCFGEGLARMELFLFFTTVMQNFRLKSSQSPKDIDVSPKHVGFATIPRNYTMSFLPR
human CYP2B6, CYP2B6 (gene 1555), sequence (P20813 whole entry, looked up): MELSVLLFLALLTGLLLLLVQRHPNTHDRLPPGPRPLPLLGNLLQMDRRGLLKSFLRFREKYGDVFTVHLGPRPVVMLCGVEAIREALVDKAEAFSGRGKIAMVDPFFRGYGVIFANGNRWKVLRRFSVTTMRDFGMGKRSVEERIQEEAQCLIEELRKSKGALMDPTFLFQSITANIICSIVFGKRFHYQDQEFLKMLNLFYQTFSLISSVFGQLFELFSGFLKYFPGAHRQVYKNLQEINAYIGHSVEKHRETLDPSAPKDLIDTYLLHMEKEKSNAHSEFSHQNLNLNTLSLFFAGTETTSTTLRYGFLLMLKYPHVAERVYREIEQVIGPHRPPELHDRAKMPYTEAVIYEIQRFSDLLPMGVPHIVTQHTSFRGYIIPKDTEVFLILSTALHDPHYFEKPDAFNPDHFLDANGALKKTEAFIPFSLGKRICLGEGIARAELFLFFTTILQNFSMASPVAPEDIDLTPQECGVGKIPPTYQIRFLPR

Cc1c2ccccc2c(C)c2c1ccc1ccccc12
inactive: [3] | [4] | [6] | [8]
active: [1] 25.3 µM | [2] 20 µM | [5] 24.1 µM | CD38, CD38 (gene 952) 28.6 µM | CD40, CD40 (gene 958) 22.3 µM | CD69, CD69 (gene 969) 20 µM | [7] 5.2 µM | [9] 34 µM | [10] 26.4 µM | [11] 29.1 µM | [12] 4.33 µM

O=c1[nH]sc2ccccc12
active: [1] 17.6 µM | [2] 12 µM | [4] 9.18 µM | [5] 9.14 µM | CD38, CD38 (gene 952) 8.45 µM | CD40, CD40 (gene 958) 7.92 µM | CD69, CD69 (gene 969) 13.1 µM | [6] 15.3 µM | [7] 12.3 µM | [8] 28.8 µM | [9] 3.66 µM | [10] 23.2 µM | [11] 26.8 µM | [13] 0.721 µM

CC[C@@H]1C[C@H](N(Cc2cc(C(F)(F)F)cc(C(F)(F)F)c2)C(C)=O)c2cc(C(F)(F)F)ccc2N1C(=O)OC(C)C
not listed: [3] | [12] | [13] | [14]
inactive: all other assays above

CN(C)C(=O)C1(N2CCCCC2)CCN(CC[C@@]2(c3ccc(Cl)c(Cl)c3)CN(C(=O)c3ccccc3)CCO2)CC1
active: [1] 25.2 µM | [2] 20.8 µM | [4] 35.4 µM | [5] 26.6 µM | CD38, CD38 (gene 952) 21.3 µM | CD40, CD40 (gene 958) 18.9 µM | CD69, CD69 (gene 969) 16.5 µM | [6] 22.2 µM | [7] 28.3 µM | [8] 31.7 µM | [9] 15.4 µM | [10] 12 µM | [11] 14 µM

CCOC(=O)O[C@H](C)OC(=O)c1ccc2c(c1)cc(C(=O)NC1CCN(C(C)C)CC1)n2Cc1cc(-c2ccc(Cl)s2)on1
active: [1] 8.72 µM | [2] 6.43 µM | [3] 10.9 µM | [4] 10.1 µM | [5] 6.25 µM | CD38, CD38 (gene 952) 7.17 µM | CD40, CD40 (gene 958) 6.99 µM | CD69, CD69 (gene 969) 6.44 µM | [6] 7.11 µM | [7] 8.76 µM | [8] 8.05 µM | [9] 2.82 µM | [10] 6.18 µM | [11] 6.18 µM | [12] 13.7 µM
inactive: [14]

Reference: PubChem BioAssay (EPA / NIEHS)
